Max response data for 67 molecules are collected here from PubChem BioAssay AID2314 (National Center for Advancing Translational Sciences (NCATS), 2010).

Each structure is given as a SMILES string. The campaign covered roughly 300,000 compounds. About 37,000 (12%) were called active. Rule as the data show it: active = max response mostly above about 13% (no sharp cut-off); inactive = mostly below about 14%. The entries come from a sample that favours actives as a whole.

This experiment is described as follows: Cycloheximide Counterscreen for Small Molecule Inhibitors of Shiga Toxin. Also: read at 38.3 µM for the half of the compounds with a filed dose; 0% is about no effect. Particulars: cell reporter, cycloheximide protein synthesis inhibition counterscreen; stronger effect = higher value. For orientation: The purpose of a counterscreen is to sort out artefacts and off-target activity.
Regarding `CCOc1cc(CN2CCN(C(=O)CC(C)C)CC2)ccc1OC`, the max response is -2.09% (inactive).
As to `CSc1ccc(/C=N/NC(=O)c2cccc(Cl)c2)cc1`, the max response is 96.6% (active).
Take `CC(CCc1ccccc1)NC(=O)c1cnc(Cl)c(Cl)c1` (configuration not stated): the max response was -1.25% (inactive).
Next, `CCc1ccccc1OCC(=O)Nc1ccc2c(c1)OCCO2`: 35.2% (active).
Next, `Cc1cc(OCC(=O)NCC(O)c2ccccc2)c2c(C)c(C)c(=O)oc2c1` (configuration not stated): 8.74% (inactive); `Cc1cc2c(s1)c1cnn(Cc3c(F)cccc3Cl)c(=O)c1n2C`: 4.69% (inactive).
Regarding `O=C(C1=C(O)C(=O)N(c2ncccn2)C1c1cccs1)c1ccco1` (configuration not stated), the max response is 0.951% (inactive).
The result for `CCOC(=O)Nc1ccc2c(c1)N(C(=O)CCCl)c1ccccc1[S@]2=O` reads 4.2% (inactive).
The result for `CC(C)COC(=O)c1ccc(NC(=O)C2C3C=CC(C3)C2C(=O)O)cc1` (configuration not stated) reads 29% (active); that for `O=C(Nc1ccnn1C1CCN(C/C=C/c2ccc(F)cc2)CC1)C1CCCC1`, -1.88% (inactive); that for `Nc1ncc(CN2CCCC(C(=O)Nc3ccc(-c4ccco4)cc3)C2)cn1` (configuration not stated), -1.66% (inactive).
Next, `Cc1nccn1CC(=O)N/N=C/c1ccc(O)c(O)c1`: -1.27% (inactive); `COc1ccc(C(=S)Nc2ccccc2)cc1`: 37.3% (active); `COc1ccc(C(O)(C2CCCCC2)C(CN2CCCC2)c2ccccc2)cc1` (configuration not stated): -2.99% (inactive).
With `O=C(O)CSCc1nc2ccccc2s1`, the max response is 27.6% (active).
The result for `Cc1cccn2c(=O)c3cc(C(=O)NCC4CCCO4)c(=N)n(Cc4ccc(F)cc4)c3nc12` (configuration not stated) reads -1.9% (inactive); that for `O=C(O)CC/C(=N\NC(=O)c1ccc(F)cc1)c1ccc(Br)cc1`, 35% (active).
On to `COc1ccc(-c2nc3n(c(=O)c2C#N)CCS3)c(OC)c1`, for which the max response was -3.87% (inactive).
Next, `Cc1ccccc1C1CC(c2cccs2)=NN1S(C)(=O)=O` (configuration not stated): -1.48% (inactive).
Regarding `Cc1ccc2[nH]cc(CCNC(=O)C3CCCCC3)c2c1`, the max response was 0.628% (inactive).
Take `c1ccc(C(c2ccccc2)N2CCN(Cc3nnnn3C3CCCCC3)CC2)cc1`: the max response was -1.95% (inactive).
Next, `CC(Sc1nnc2c(n1)C1CCC2(C)C1(C)C)C(=O)Nc1ccccc1` (configuration not stated): -1.8% (inactive).
In the case of `COc1ccc(N2CCN(C(=O)c3cccs3)CC2)cc1`, the max response was 20.7% (active).
The result for `Cc1cc(=O)oc2c(C)c(OCC(=O)NCCc3ccc(S(N)(=O)=O)cc3)ccc12` reads -1.87% (inactive); that for `COc1ccc(/C=N/NC(=O)CNC(=O)c2ccc(S(=O)(=O)N3CCCC3)cc2)c(OC)c1`, -1.52% (inactive); that for `CCn1c(SCC(=O)Nc2nc3ccc(OC)cc3s2)nnc1-c1ccoc1C`, 23.1% (active).
`COc1ccc2nc(NC(=O)NC3CCCCC3)sc2c1`: the max response is 47.7% (active).
On to `CCOCCCNC(=S)Nc1ccc2nc(N3CCN(CC)CC3)cc(C)c2c1`, for which the max response is -1.07% (inactive).
As for `Cc1c(C(=O)N2CCCc3ccccc32)sc2nc(-c3ccccc3)cn12`, the max response was 7.76% (active).
Turning to `COc1ccc(S(=O)(=O)N2CCC(C(=O)NCc3ccco3)CC2)cc1C`, the max response was -1.76% (inactive).
The result for `C/C(=C\c1ccccc1)C1NC(=O)c2c(sc3c2CCCC3)N1` (configuration not stated) reads 36.6% (active); that for `COC(=O)CC1=NN(c2ccccc2)C(=O)C1`, -2% (inactive).
The result for `O=C(c1ccccc1)N1CCC(CC2CC(c3ccc(Cl)cc3)=NO2)(C(=O)NCC2CCCCC2)CC1` (configuration not stated) reads -1.39% (inactive); that for `Cc1ccc(OCC(=O)Nc2ccc(-c3nc4ncccc4o3)cc2)cc1`, -0.121% (inactive).
Turning to `Cc1cccc(N2CCN(C(C)C(=O)N3CCc4ccccc43)CC2)c1C` (configuration not stated), the max response is -5.33% (inactive).
With `O=C(NCCC1=CCCCC1)c1ccc(Cl)c([N+](=O)[O-])c1`, the max response was 39.2% (active).
As for `O=S(=O)(c1cccc2nonc12)N1CCN(c2cccc(Cl)c2)CC1`, the max response is 0.53% (inactive).
Next, `C(=N\Nc1ccc2ccccc2n1)/c1ccc2c(c1)OCO2`: -3.9% (inactive); `CCc1ccc(NC(=O)Cn2nnc(C(=O)NCc3ccc4c(c3)OCO4)c2N)cc1`: -3.61% (inactive); `COc1ccccc1N1CCN(C(=O)CCS(=O)(=O)c2ccc3c(c2)NC(=O)C(C)S3)CC1` (configuration not stated): 18.6% (inactive).
`Cc1nnc(N(Cc2ccco2)C(=O)c2ccno2)s1`: the max response was -2.88% (inactive).
The result for `CC12CN(NC(=O)c3ccc(Cl)cc3)C3(C#N)CC1CCC23C` (configuration not stated) reads -3.78% (inactive); that for `COc1cccc(N(C(=O)C2COc3ccccc3O2)C(C(=O)NC2CCCCC2)c2ccc(O)cc2)c1` (configuration not stated), 8.69% (inactive); that for `Cc1ccc(-c2csc(N3CCN(c4cc5c(cc4Cl)nc(-c4ccncc4)n5CCOCCO)CC3)n2)cc1`, -1.79% (inactive).
The result for `COc1ccc(CCNC(=O)C2CCCN(S(=O)(=O)c3ccc(OC)cc3)C2)cc1` (configuration not stated) reads -5.86% (inactive); that for `COc1ccc(S(=O)(=O)NC(C)C(=O)Nc2cccc([N+](=O)[O-])c2)cc1` (configuration not stated), 5.76% (inactive); that for `O=C(Nc1ccncc1)Nc1ccc(F)cc1`, 21.6% (active).
In the case of `CCCCN(Cc1ccccc1)C(=O)C1CCN(Cc2sccc2C)CC1`, the max response is -5% (inactive).
With `Cc1ccc(S(=O)(=O)CCC(=O)OCc2ccccc2)cc1`, the max response was 0.648% (inactive).
Turning to `CN(C)CCCCCN(C)Cc1cc2ccccc2o1`, the max response is -0.524% (inactive).
`O=C(Cc1ccccc1)NC(=S)Nc1ccc(N2CCCCC2)cc1`: the max response is 20.2% (inactive).
Take `O=C(CCc1nnc2ccc(NCc3ccco3)nn12)Nc1cc(F)ccc1F`: the max response was -2.19% (inactive).
In the case of `O=C(CN(C(=O)c1csnn1)c1ccc(Br)cc1)NC1CCCC1`, the max response was -2.24% (inactive).
The result for `O=C(O)c1ccccc1-c1ccccc1C(=O)Nc1ccccc1Br` reads -9.84% (inactive).
With `COc1cc(OC)cc(C(=O)Nc2ccc(S(=O)(=O)Nc3cc(C)on3)cc2)c1`, the max response was -4.87% (inactive).
The result for `O=C(NCCCn1ccnc1)C(=O)c1cn(CC(=O)N2CCCCCC2)c2ccccc12` reads 10.1% (inactive); that for `Cc1ccc(C(=O)N/C(=C\c2cn(S(=O)(=O)N(C)C)c3ccccc23)C(=O)N2CCCC2)cc1`, -4.36% (inactive); that for `O=C1c2ccccc2C(=O)N1CCCc1nc(-c2ccccc2)no1`, 4.56% (inactive).
On to `COc1ccc(CN2CC(C(=O)NC3CCCCC3)CC2=O)cc1` (configuration not stated), for which the max response is -2% (inactive).
Next, `Cc1ccc(C(=O)NCCNC(=O)c2cnccn2)cc1`: -0.952% (inactive); `Cc1cnc(C(=O)OCC(=O)N2CCc3ccccc32)cn1`: 9.5% (inactive); `O=C(Nc1ccccc1)N1CCN(C2c3ccccc3-c3ccccc32)CC1`: -0.816% (inactive).
Next, `Oc1ccc(Cl)cc1C1C=C(c2ccc3c(c2)OCO3)NC(c2ccc(F)c(Br)c2)N1` (configuration not stated): 50.7% (active); `CSc1nnc(NC(=O)c2nc(S(=O)(=O)Cc3ccc(C)cc3)ncc2Cl)s1`: 63.3% (active); `CCOc1cc(/C=N/NC(=O)CN2CCCCC2)ccc1O`: -1.36% (inactive).
The result for `COc1cc(N2CCCC2)c(OC)cc1/C=C(/C#N)c1cccc(Br)c1` reads -3.93% (inactive).
`O=C1[C@@H]2C(c3cccnc3)=NO[C@@H]2C(=O)N1c1ccc(Cl)cc1Cl`: the max response is -1.88% (inactive).
